# Experimental data: the supplement of paper PMC8975748
# Structures can show the parent of a compound that is named as a salt.
# Tested on: Saccharomyces cerevisiae BY4741 SeMeCo community
# Assay: z-score of subpopulation abundance vs DMSO median, subpopulation auxotrophic for HLM; higher = larger share of this subpopulation than in DMSO controls
# Conditions: 10 µM; 24 h; SM minimal medium; subpopulation (auxotrophy): HLM
# Description: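 Fluorescent four-plasmid SeMeCo (self-establishing metabolically cooperating S. cerevisiae BY4741 community; plasmids pH-mRuby2, pL-mWasabi, pU-eCFP, pM-TagRFP657) was grown 24 h in minimal SM medium with each Selleck FDA-approved drug at 10 µM in 384-well plates. Cells were fixed and imaged by high-content confocal microscopy. For each auxotrophic subpopulation (and the prototroph), a z-score gives the deviation from the DMSO vehicle-control population median.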
row,Structure (SMILES),z-score of subpopulation abundance
1,O=C(O[C@H]1C[N+]2(CCCOc3ccccc3)CCC1CC2)C(O)(c1cccs1)c1cccs1 [Aclidinium Bromide],-0.51
2,Oc1cccc2cccnc12 [8-Hydroxyquinoline],-0.08
3,CC[N+](C)(CC)CCOC(=O)C(O)(c1ccccc1)c1ccccc1 [Methylbenactyzine Bromide],-1.19
4,CC[C@H]1CN2CC[C@]3(C(=O)Nc4ccccc43)[C@@H]2C[C@@H]1/C(=C\OC)C(=O)OC [Rhynchophylline],1.16
5,CC[C@H]1[C@@H]2C[C@H]3[C@@H]4N(C)c5ccccc5[C@]45C[C@@H]([C@@H]2[C@H]5O)N3[C@@H]1O [Ajmaline],-0.46
6,CN1[C@@H]2CC[C@H]1C[C@@H](OC(=O)C(CO)c1ccccc1)C2 (some centres undefined) [Atropine sulfate monohydrate],-0.94
7,C[N+](C)(C)CCCCCCCCCC[N+](C)(C)C [Decamethonium Bromide],-0.27
8,CN1[C@@H]2CC[C@H]1C[C@@H](OC(=O)[C@H](CO)c1ccccc1)C2 [Hyoscyamine],0.11
9,COc1ccc2c(c1)[C@]13CCCC[C@@H]1[C@H](C2)N(C)CC3 [Dextromethorphan hydrobromide hydrate],0.03
10,CCC1=C[C@H]2CN3CCc4c([nH]c5ccccc45)[C@](C(=O)OC)(C2)[C@H]13 [Catharanthine],-0.68
11,Cc1cc(C(C#N)c2ccc(Cl)cc2)c(Cl)cc1NC(=O)c1cc(I)cc(I)c1O (centres undefined) [Closantel],-0.4
12,C=CCN1C[C@H](C(=O)N(CCCN(C)C)C(=O)NCC)C[C@@H]2c3cccc4[nH]cc(c34)C[C@H]21 [Cabergoline],-0.2
13,CN(C)C(=O)Oc1ccc[n+](C)c1 [Pyridostigmine Bromide],0.28
14,CCOC(=O)Nc1ccc(NCc2ccc(F)cc2)cc1N [Retigabine],0.18
15,COc1ccc2[nH]cc(CCN)c2c1 [5-Methoxytryptamine],0.21
16,CCOC(=O)Nc1ccc(NCc2ccc(F)cc2)cc1N [Retigabine 2HCl],-0.02
17,O=c1cccc2n1C[C@@H]1CNC[C@H]2C1 [Cytisine],-0.15

row,Structure (SMILES),z-score of subpopulation abundance
1,CN1c2ccccc2C(NCCCCCCC(=O)O)c2ccc(Cl)cc2S1(=O)=O (centres undefined) [Tianeptine sodium],-0.48
2,CN[C@@H]1[C@@H](O)[C@@H](O[C@@H]2[C@@H](O)[C@H](O[C@H]3O[C@H](CN)CC[C@H]3N)[C@@H](N)C[C@H]2N)OC[C@]1(C)O.CN[C@@H]1[C@@H](O)[C@@H](O[C@@H]2[C@@H](O)[C@H](O[C@H]3O[C@H]([C@@H](C)N)CC[C@H]3N)[C@@H](N)C[C@H]2N)OC[C@]1(C)O.CN[C@@H]1[C@@H](O)[C@@H](O[C@@H]2[C@@H](O)[C@H](O[C@H]3O[C@H]([C@@H](C)NC)CC[C@H]3N)[C@@H](N)C[C@H]2N)OC[C@]1(C)O [Gentamicin Sulfate],0.75
3,CN(C)[C@@H]1C(=O)C(C(N)=O)=C(O)[C@@]2(O)C(=O)C3=C(O)c4c(O)cccc4[C@@](C)(O)[C@H]3C[C@@H]12 [Tetracycline HCl],-0.42
4,Cc1cc(O)ccc1Cl [Chlorocresol],-0.58
5,CN1C(=O)COc2c(C(=O)NC3CN4CCC3CC4)cc(Cl)cc21 (centres undefined) [Azasetron HCl],1.29
6,CN(C)[C@@H]1C(=O)C(C(N)=O)=C(O)[C@@]2(O)C(=O)C3=C(O)c4c(O)ccc(Cl)c4[C@@](C)(O)[C@H]3C[C@@H]12 [Chlortetracycline HCl],-0.55
7,Nc1ccncc1 [4-Aminopyridine],-0.2
8,C[CH2][Hg][S]c1ccccc1C(=O)[O-].[Na+] [Thimerosal],131
9,NCCc1c[nH]c2ccc(O)cc12 [Serotonin HCl],-0.77
10,O=[N+]([O-])C(Br)(CO)CO [Bronopol],-0.88
11,C[N+]12CCC(CC1)C(OC(=O)C(O)(c1ccccc1)c1ccccc1)C2 (centres undefined) [Clidinium Bromide],-0.26
12,CC(C)N(CCC(C(N)=O)(c1ccccc1)c1ccccn1)C(C)C (centres undefined) [Disopyramide],0.67
13,Cn1cc(C2=C(c3cn(C4CCN(Cc5ccccn5)CC4)c4ccccc34)C(=O)NC2=O)c2ccccc21,-1.27
14,C[C@@H]1O[C@@H](O[C@H]2C[C@@H](O)[C@]3(CO)[C@H]4[C@H](O)C[C@]5(C)[C@@H](C6=CC(=O)OC6)CC[C@]5(O)[C@@H]4CC[C@]3(O)C2)[C@H](O)[C@H](O)[C@H]1O [Ouabain],-0.79
15,CC1(C)SC2C(N)C(=O)N2C1C(=O)O (centres undefined) [6-Aminopenicillanic acid],-0.43
16,CCN(CC)CCOC(=O)C(O)(c1ccccc1)c1ccccc1 [Benactyzine hydrochloride],0.1
17,CN(C)C(=O)Oc1cccc([N+](C)(C)C)c1 [Neostigmine Bromide],-0.52
